Assay results as given in the GenesisPotency data set.
The whole screen tested about 290,000 compounds, of which about 3,000 (1%) were called active. This is one part of a sample in which actives are shown more often than they occur. Rule as the data show it: active = inhibition mostly above about 36% (no sharp cut-off); inactive = mostly below about 34%.

Biological target: T1, Nucleotide-binding oligomerization domain-containing protein 1, Homo sapiens (UniProt Q9Y239)
T1 sequence (whole entry): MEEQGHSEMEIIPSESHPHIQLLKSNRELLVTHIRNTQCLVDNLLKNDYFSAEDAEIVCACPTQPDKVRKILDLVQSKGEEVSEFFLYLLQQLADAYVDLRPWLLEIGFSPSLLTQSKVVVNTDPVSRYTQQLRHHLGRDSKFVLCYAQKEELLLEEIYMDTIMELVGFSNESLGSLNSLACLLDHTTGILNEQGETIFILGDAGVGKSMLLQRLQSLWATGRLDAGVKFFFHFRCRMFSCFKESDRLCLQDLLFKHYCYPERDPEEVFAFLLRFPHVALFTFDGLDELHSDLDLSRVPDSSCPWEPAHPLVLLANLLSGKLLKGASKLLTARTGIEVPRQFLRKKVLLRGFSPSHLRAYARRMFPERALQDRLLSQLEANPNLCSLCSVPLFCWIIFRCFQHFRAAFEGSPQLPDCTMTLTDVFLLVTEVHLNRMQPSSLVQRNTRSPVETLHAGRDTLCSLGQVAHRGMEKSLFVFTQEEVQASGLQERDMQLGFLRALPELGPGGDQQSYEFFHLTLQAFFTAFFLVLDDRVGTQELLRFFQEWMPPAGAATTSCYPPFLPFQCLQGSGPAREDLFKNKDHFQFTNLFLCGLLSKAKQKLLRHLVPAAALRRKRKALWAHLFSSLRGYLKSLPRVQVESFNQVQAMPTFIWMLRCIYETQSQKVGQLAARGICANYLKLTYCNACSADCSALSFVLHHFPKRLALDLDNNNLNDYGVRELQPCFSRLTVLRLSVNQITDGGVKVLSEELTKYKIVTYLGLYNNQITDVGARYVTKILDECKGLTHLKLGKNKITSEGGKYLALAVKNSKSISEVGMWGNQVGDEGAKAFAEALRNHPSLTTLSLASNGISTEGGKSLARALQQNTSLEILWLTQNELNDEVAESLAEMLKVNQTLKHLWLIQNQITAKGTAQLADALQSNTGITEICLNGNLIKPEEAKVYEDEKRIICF
Assay: NOD1 signaling inhibitors, primary screen, cell-based, luminescence, uHTS (AID 1578)

`CCOc1ccc(-c2c(C)n(-c3ccc(OCC)cc3)c3[n+]2CCCCC3)cc1.[O-][Cl+3]([O-])([O-])[O-]` was tested. Which outcome did it give?
The outcome was “active”.

With `O=c1c2ccccc2nc(/C=C/c2ccccc2O)n1-c1ccccc1O` as the molecule, how does the outcome read?
The outcome was “active”.

For `CC(=O)OC[C@]12CCC(C)=C[C@H]1O[C@@H]1[C@H](O)[C@@H](OC(C)=O)[C@@]2(C)[C@]12CO2`, which outcome is on record?
The outcome was “active”.

How did the outcome turn out when `Cc1nn(C(C)(C)C)c(C)c1/C=N/OC(=O)Nc1ccc(Cl)c(Cl)c1` was run?
The outcome was “active”.

`CCC(C)NC(=O)CCC(=O)OC1O[C@H]2OC3(C)CC[C@H]4[C@H](C)CCC(C1C)C24OO3` (some centres undefined) was tested. Which outcome did it give?
The outcome was “active”.

For `O=C(c1ccc(Cl)cc1)C1CCCN(Cc2cccc3ncccc23)C1` (centres undefined), which outcome is on record?
Its outcome is “active”.

Which outcome does the source give for `O=c1c2ccccc2nc(/C=C/c2ccc([N+](=O)[O-])o2)n1-c1ccc(O)cc1` here?
Its outcome is “active”.

Which outcome does the source give for `C=C1C(=O)O[C@@H]2C[C@@H](C)[C@@H]3C4OC4C(=O)[C@@]3(C)[C@@H](O)[C@H]12` (some centres undefined) here?
Its outcome is “active”.

Which outcome does the source give for `CC(C)[C@H]1C(=O)O[C@H](C(C)C)C(=O)N(C)[C@@H](C(C)C)C(=O)O[C@H](C(C)C)C(=O)N(C)[C@@H](C(C)C)C(=O)O[C@H](C(C)C)C(=O)N1C` here?
The outcome was “active”.

Which outcome does the source give for `COc1ccc(Oc2cc(NC(=O)c3nn(C)cc3[N+](=O)[O-])cc([N+](=O)[O-])c2)cc1` here?
The outcome was “active”.

Which outcome does the source give for `C=C1C(=O)O[C@@H]2C[C@@H](C)[C@@H]3C=CC(=O)[C@@]3(C)[C@@H](OC(=O)CC(=O)O[C@H]3[C@@H]4C(=C)C(=O)O[C@@H]4C[C@@H](C)[C@@H]4C=CC(=O)[C@]43C)[C@H]12` here?
The outcome was “active”.

With `CCCCCCn1c(=O)c(C(=O)Nc2cnccn2)c(O)c2ccccc21` as the molecule, how does the outcome read?
The outcome was “active”.

`C[C@]12CCC3C(CCC4=CC(O)CC[C@@]43/C=N/O)C1(O)CCC2C1=CC(=O)OC1` (some centres undefined) was tested. Which outcome did it give?
The outcome was “active”.

Which outcome does the source give for `CC(C)(C)c1ccc(CSc2cnn(C(C)(C)C)c(=O)c2Cl)cc1` here?
The outcome was “active”.

With `NC(=O)c1cn(C2OC(CO)C(O)C2O)c2ncnc(N)c12.O` (centres undefined) as the molecule, how does the outcome read?
The outcome was “active”.

Which outcome does the source give for `CCCCCn1c(=O)c(C(=O)Nc2cnccn2)c(O)c2ccccc21` here?
The outcome was “active”.

Which outcome does the source give for `O=Cc1cn(Cc2cccc([N+](=O)[O-])c2)c2ccccc12` here?
Its outcome is “active”.

Which outcome does the source give for `CCC(C)C(NC(=O)CCCNC(=O)CCC(=O)OC1O[C@H]2OC3(C)CC[C@H]4[C@H](C)CCC(C1C)C24OO3)C(=O)O` (some centres undefined) here?
Its outcome is “active”.

With `Cc1nc2c(=O)n(C)c(=O)nc-2n(C)n1` as the molecule, how does the outcome read?
Its outcome is “active”.

Which outcome does the source give for `CC[C@@]1(O)C(=O)OCc2c1cc1n(c2=O)Cc2cc3ccccc3nc2-1` here?
Its outcome is “active”.

For `COc1ccc(-c2cc(-c3ccccc3)[n+](C)c(-c3ccccc3)c2)cc1.[O-][Cl+3]([O-])([O-])[O-]`, which outcome is on record?
Its outcome is “active”.

Which outcome does the source give for `CCn1nc(/C=C/c2ccccc2)nc2c(=O)n(C)c(=O)nc1-2` here?
Its outcome is “active”.

With `CC(C)CC(NC(=O)CCCNC(=O)CCC(=O)OC1O[C@H]2OC3(C)CC[C@H]4[C@H](C)CCC(C1C)C24OO3)C(=O)O` (some centres undefined) as the molecule, how does the outcome read?
The outcome was “active”.

Which outcome does the source give for `CCOc1ccc(-c2cc(C)[n+](CCN(CC)CC)c(-c3ccc(OCC)cc3)c2)cc1.[O-][Cl+3]([O-])([O-])[O-]` here?
The outcome was “active”.

With `C[C@@H]1O[C@@H](O[C@H]2C[C@@H](O)[C@]3(CO)[C@H]4[C@H](O)C[C@]5(C)[C@@H](C6=CC(=O)OC6)CC[C@]5(O)[C@@H]4CC[C@]3(O)C2)[C@H](O)[C@H](O)[C@H]1O` as the molecule, how does the outcome read?
Its outcome is “active”.

How did the outcome turn out when `Cc1cccc(-n2c(/C=C/c3ccc([N+](=O)[O-])o3)nc3ccccc3c2=O)c1` was run?
The outcome was “active”.

`COc1ccc(-[n+]2c(-c3ccccc3)cc(-c3ccc(C)cc3)cc2-c2ccccc2)cc1.[O-][Cl+3]([O-])([O-])[O-]` was tested. Which outcome did it give?
Its outcome is “active”.

How did the outcome turn out when `C=C1C(=O)O[C@H]2C[C@@H](C)[C@@H]3C=CC(=O)[C@@]3(C)C[C@H]12` was run?
Its outcome is “active”.

`CCCCN=C[C@]12CCC(O)CC1(O)CCC1[C@@H]2CC[C@]2(C)[C@H](C3C=CC(=O)O3)CCC12O` (some centres undefined) was tested. Which outcome did it give?
Its outcome is “active”.

With `CC(=O)c1c(C)n(C2CCCCC2)c2ccc(O)cc12` as the molecule, how does the outcome read?
Its outcome is “active”.

`Cc1nn(C(C)(C)C)c(C)c1/C=N/OC(=O)Nc1ccc(Cl)cc1` was tested. Which outcome did it give?
The outcome was “active”.

With `C[C@H]1CCC[C@@H](O)CCC/C=C/c2cc(O)cc(O)c2C(=O)O1` as the molecule, how does the outcome read?
The outcome was “active”.

`CC1=CC(=Cc2sc3ccccc3[n+]2C)C=C(C)O1.[O-][Cl+3]([O-])([O-])[O-]` was tested. Which outcome did it give?
Its outcome is “active”.

`CCn1nc(-c2ccccc2)nc2c(=O)n(C)c(=O)nc1-2` was tested. Which outcome did it give?
The outcome was “active”.
